Our source for the Potency and activity (max response) values is PubChem BioAssay (NCATS).

Records with an inconclusive call do not appear. Unmarked numbers belong to inactive results. Activity calls are given as the source filed them. The call rests on the fitted dose curve; in most records, active means well fitted curve in the direction sought with a large enough effect; inconclusive means small, poorly fitted or top-dose-only effect, or another doubt; inactive means no such curve, though single readings can be large; an effect the other way counts as inactive or inconclusive.

Experiment [1] is described as follows: Quantitative highthroughput screen to assess conditional lethalithy of NOMO1 cells grown in RPMI1640 with untreated serum (RPMI+s) (AID 1963876). Further: nearly all actives have a fitted effect of over 35% in size.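 On viability: 100% = DMSO wells and 0% = empty wells without cells.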 The gist of the method: (§1)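 Each medium arm—HPLM with 10% dialyzed FBS, or RPMI1640 with 5 mM glucose and 10% untreated or dialyzed FBS—was screened against an 11-point, 3-fold compound titration for 48 h at 37 °C, with CellTiter-Glo luminescence as endpoint.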

A short description of experiment [2]: Quantitative highthroughput screen to assess conditional lethalithy of NOMO1 cells grown in RPMI1640 with dialyzed fetal bovine serum (RPMI+ds) (AID 1963877). Further: nearly all actives have a fitted effect of over 30% in size.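 On viability: series mostly up to about 46 µM; 100% = DMSO control wells and 0% = empty wells.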 The method in brief:
as §1

The nature of experiment [3]: Quantitative highthroughput screen to assess conditional lethalithy of NOMO1 cells grown in Human Plasma-Like Medium with dialyzed fetal bovine serum (HPLM+ds) (AID 1963878). Further: nearly all actives have a fitted effect of over 35% in size.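 On viability: 100% = DMSO wells and 0% = empty wells on each plate.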 The gist of the method:
as §1

Experiment [4] can be described thus: Quantitative highthroughput screen to assess conditional lethalithy of P12 Ichikawa cells grown in Human Plasma-Like Medium with dialyzed fetal bovine serum (HPLM+ds) (AID 1963879). Further: nearly all actives have a fitted effect of over 35% in size. On viability: series mostly up to about 46 µM. The note with it: Potency: viability. The method in brief:
as §1

Experiment [5] can be described thus: Quantitative highthroughput screen to assess conditional lethalithy of P12 Ichikawa cells grown in RPMI1640 with dialyzed fetal bovine serum (RPMI+ds) (AID 1963880). Further: nearly all actives have a fitted effect of over 35% in size.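 On viability: 100% = DMSO wells and 0% = empty wells on each plate.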 The following applies: Potency: P12-Ichikawa viability. The gist of the method: as §1
Experiment [6] can be described thus: Quantitative highthroughput screen to assess conditional lethalithy of SEM cells grown in Human Plasma-Like Medium with dialyzed fetal bovine serum (HPLM+ds) (AID 1963882). Further: nearly all actives have a fitted effect of over 35% in size. On viability: series mostly up to about 46 µM. The method in brief: as §1
The nature of experiment [7]: Quantitative highthroughput screen to assess conditional lethalithy of SEM cells grown in RPMI1640 with unreated serum (RPMI+s) (AID 1963883). Further: nearly all actives have a fitted effect of over 35% in size.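 On viability: 100% = DMSO wells and 0% = empty wells without cells.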 The gist of the method: as §1
A short description of experiment [8]: Quantitative highthroughput screen to assess conditional lethalithy of SEM cells grown in RPMI1640 with dialyzed fetal bovine serum (RPMI+ds) (AID 1963884). Further: nearly all actives have a fitted effect of over 35% in size.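 On viability: series mostly up to about 46 µM; 100% = DMSO control wells and 0% = empty wells without cells.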 The method in brief:
as §1

Experiment [9] is described as follows: Cellular viability qHTS for adrenocortical cancer (ACC) cell line SW-13 (AID 1963989). Further: nearly all actives have a fitted effect of over 65% in size.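 On activity (max response): cells grown in serum-free medium with ITS supplement; on the % scale 0 is the no-effect control and ±100 the full control effect.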 The following applies: SW-13 ACC cells viability, CellTiter-Glo, 48 h; activity (max response): hits give low values. The gist of the method: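 Compound titrations (up to 46 uM final, in DMSO) were applied to SW-13 cells for 48 h at 37C/5% CO2. Reading used CellTiter-Glo after 20 min at room temperature; fitted curves yielded IC50 and efficacy.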
(Quantitative high-throughput screening tests each substance at several concentrations.)

The nature of experiment [10]: Quantitative highthroughput screen to assess conditional lethalithy of P12 Ichikawa cells grown in RPMI1640 with untreated serum (RPMI+s) (AID 1963881). Further: nearly all actives have a fitted effect of over 35% in size.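 On viability: series mostly up to about 46 µM; 100% = DMSO wells and 0% = empty wells without cells.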 The note with it: Potency: viability. The gist of the method:
as §1

Experiment [11] is described as follows: Cellular viability qHTS for adrenocortical cancer (ACC) cell line NCI-H295R (AID 1963990). Further: nearly all actives have a fitted effect of over 60% in size. The method in brief: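 Readout: CellTiter-Glo luminescence, 20 min RT. Exposure: 48 h, 37C/5% CO2. Cells: NCI-H295R, ITS-DMEM serum-free. Range: up to 46 uM. Analysis: 4PL fit, IC50 plus efficacy.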
Potency means the concentration at half of the fitted maximal effect.

For the compound `CCN(C(=O)c1c(O)c2c(Cl)cccc2n(C)c1=O)c1ccccc1`, the Potency is 1660 nM (active) in [1]; 2640 nM (active) in [2]; 1320 nM (active) in [3]; 3320 nM (active) in experiment [4]; 1660 nM (active) in experiment [5]; 590 nM (active) in [6]. The figures for the Potency in experiment [7], in [8] and in experiment [9] were 332 nM (active), 418 nM (active) and 7940 nM (active), respectively.
Consider `COc1cc(Cl)cn2c(-c3cccc(NC4CNC4)n3)cnc12`, for which the Potency entry in experiment [1], in experiment [2], in [3], in [4], in experiment [5] and in experiment [10] was “inactive” in each case. Moreover, the Potency result in [7] and in experiment [8] was “inactive” throughout.
Take `CCNC(=O)[C@H]1O[C@@H](n2cnc3c(N)nc(NCCc4ccc(CCC(=O)O)cc4)nc32)[C@H](O)[C@H]1O`: the Potency entry in experiment [1], in experiment [2], in experiment [3], in experiment [4], in experiment [5] and in [6] was “inactive” each time. In addition, in [8], the Potency result is “inactive”.
For `C[C@]12CC[C@@H]3c4ccc(O)cc4CC[C@H]3[C@H]1[C@@H](O)[C@@H](O)[C@H]2O`, the Potency entry in experiment [1], in experiment [2], in experiment [3], in [4], in [5] and in experiment [10] was “inactive” throughout. For the same compound, the Potency entry in experiment [11] was “inactive”. Further, the activity (max response) in experiment [9] is -1.98%.
For the compound `C=C1C(=CC=C2CCC[C@]3(C)[C@@H]([C@H](C)C=C[C@H](C)C(C)C)CC[C@@H]23)C[C@@H](O)C[C@@H]1O`, the Potency in experiment [1] was 16600 nM (active); in experiment [2], 20900 nM (active); in experiment [3] it was 8330 nM (active); in experiment [4] it was 8330 nM (active); in experiment [5], 14800 nM (active); in experiment [10], 9350 nM (active). The Potency result in experiment [11] was “inactive”.
For `CCC(C=C[C@@H]1OC(=O)C=C[C@H]1C)=C[C@H](C)CC=CC(C)=C[C@@H](C)C(=O)[C@@H](C)[C@H](O)[C@@H](C)CC(C)=CC(=O)O`, the Potency in experiment [1] is 110 nM (active); in [2] it was 87.7 nM (active); in experiment [3], 78.2 nM (active); in experiment [4], 110 nM (active); in experiment [5], 87.7 nM (active); in experiment [6], 34.9 nM (active). In addition, the values for the Potency in experiment [7] and in [8] were 15.6 nM (active) and 22 nM (active), respectively.
Regarding `CC1=C(CO)C(=O)O[C@@H]([C@@H](C)[C@H]2CC[C@H]3[C@@H]4C[C@H]5O[C@]56[C@@H](O)C=CC(=O)[C@]6(C)[C@@H]4CC[C@]23C)C1`, the Potency in [1] was 372 nM (active); in experiment [2] it was 469 nM (active); in experiment [3], 296 nM (active); in [4], 296 nM (active); in [5] it was 264 nM (active); in [10] it was 235 nM (active). Besides, the Potency was 235 nM (active) in [7] and 264 nM (active) in experiment [8].
Turning to `CC[C@@H]1C=C(C)C[C@H](C)C[C@H](OC)[C@H]2O[C@@](O)(C(=O)C(=O)N3CCCC[C@@H]3C(=O)O[C@H](C(C)=C[C@@H]3CC[C@H](Cl)[C@H](OC)C3)[C@H](C)[C@@H](O)CC1=O)[C@H](C)C[C@H]2OC`, the Potency entry in experiment [1], in [2], in experiment [3], in [4], in experiment [5] and in experiment [10] was “inactive” in each case. Besides, in experiment [7], the Potency entry was “inactive”. Further, the Potency in [8] was 1480 nM (active).
Consider `C[C@@H](Cc1cc2c(c(C(N)=O)c1)N(CCCO)CC2)NCCOc1ccccc1OCC(F)(F)F`, for which the Potency result in [1], in experiment [2], in [3], in [4], in experiment [5] and in [6] was “inactive” each time. In addition, the Potency entry in experiment [7] and in experiment [8] was “inactive” in each case.
For `NS(=O)(=O)c1ccc(NC2=CC(=O)c3ccccc3C2=O)cc1`, the Potency result in experiment [1], in experiment [2], in experiment [3], in experiment [4], in experiment [5] and in [10] was “inactive” in each case. Moreover, the activity (max response) in experiment [9] was -24.7%. In addition, the Potency in [11] is 3980 nM (active).
With `O=C(Nc1c(Cl)cncc1Cl)c1ccc(OC(F)F)c(OCC2CC2)c1`, the Potency result in experiment [1], in experiment [2], in [3], in experiment [4], in experiment [5] and in experiment [10] was “inactive” each time. The Potency result in experiment [7], in experiment [8] and in [11] was “inactive” in each case. In addition, the activity (max response) in experiment [9] is 5.46%.
On to `O=[N+]([O-])c1cn2c(n1)OC[C@@H](OCc1ccc(OC(F)(F)F)cc1)C2`, for which the Potency result in [1], in [2], in experiment [3], in [4], in [5] and in [10] was “inactive” each time. In addition, the Potency entry in experiment [7], in experiment [8] and in experiment [11] was “inactive” throughout.
Consider `CC(=O)[C@H]1CC[C@H]2[C@@H]3CCC4=CC(=O)CC[C@]4(C)[C@H]3CC[C@]12C`, for which the Potency entry in experiment [1], in experiment [2], in experiment [3], in experiment [4], in experiment [5] and in experiment [6] was “inactive” each time. Besides, the Potency entry in experiment [7] was “inactive”.
Consider `CC=C1C2C=C(C)CC1(N)c1ccc(=O)[nH]c1C2` (stereo not given), for which the Potency entry in [1], in experiment [2], in [3], in experiment [4], in [5] and in experiment [10] was “inactive” each time. The Potency entry in [7] and in experiment [8] was “inactive” each time.
Turning to `O=C(NC1CCOCC1)c1ccc(-c2cc(-c3cn[nH]c3-c3ccccn3)ccn2)cc1`, the Potency entry in [1], in [2], in [3], in experiment [4], in experiment [5] and in experiment [6] was “inactive” each time. Also, the Potency result in experiment [7] and in experiment [8] was “inactive” each time. Moreover, the activity (max response) in experiment [9] is 6.28%.
Turning to `COc1cccc(N(C)C(=S)Oc2ccc3c(c2)CCCC3)n1`, the Potency entry in experiment [1], in experiment [2], in [3], in [4], in [5] and in experiment [10] was “inactive” in each case. Further, the Potency result in experiment [7] and in experiment [8] was “inactive” each time.
Consider `OC1CCC(Nc2ncc3nc(Nc4c(F)cc(F)cc4F)n([C@@H]4CCOC4)c3n2)CC1` (stereo not given in full), for which the Potency entry in [1], in experiment [2], in [3], in [4], in [5] and in [10] was “inactive” each time. The Potency entry in experiment [6], in [8] and in experiment [11] was “inactive” in each case.
On to `Cc1ccc(/C=N/NC(=O)c2ccccc2Oc2ccccc2)o1`, for which the Potency entry in experiment [1], in [2], in [3], in experiment [4], in experiment [5] and in experiment [6] was “inactive” throughout. Moreover, the Potency result in experiment [7] and in experiment [11] was “inactive” in each case. In addition, the activity (max response) in [9] is -16.3%.
Consider `CC1(C)CCC[C@@]2(C)[C@@H]1CC[C@@]1(C)OC(=O)C[C@H]21`, for which the Potency entry in [1], in [2], in experiment [3], in experiment [4], in [5] and in experiment [6] was “inactive” throughout. In [8], the Potency result is “inactive”.
